From PMC5540273 (PLoS ONE, 2017)

Assays:
Conditions in all cases: concentration: 1 μM,replicates: in singlicate; n = 1
MLK1 = system: T1, MLK1
T1 construct: gene MAP3K9

MLK2 = system: MLK2
MLK3 = system: MLK3
MRCKA = system: MRCKA
MRCKB = system: T2, MRCKB
T2 construct: gene CDC42BPB

MST1R = system: MST1R
MST1 = system: T3, MST1
T3 construct: gene STK4

MST2 = system: T4, MST2
T4 construct: gene STK3

MST3 = system: T5, MST3
T5 construct: gene STK24

MST4 = system: MST4
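Note: KINOMEscan kinase panel screen.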

SMILES	%Inh (MLK1)	%Inh (MLK2)	%Inh (MLK3)	%Inh (MRCKA)	%Inh (MRCKB)	%Inh (MST1R)	%Inh (MST1)	%Inh (MST2)	%Inh (MST3)	%Inh (MST4)
CNC(=O)c1ccccc1Nc1nc(Nc2cccc(CS(C)(=O)=O)c2)ncc1C.O=CO [GSK1520489]	97.5%	80%	72%	2%	4%	93.4%	80%	49%	34%	54%
COc1cccc(C2=C(Nc3cccc(Cl)c3)C(=O)NC2=O)c1 [SB-341556]	0%	16%	0%	0%	0%	0%	100%	22%	0%	0%
CSc1nccc(-c2c(-c3ccc(F)cc3)ncn2CCCN2CCOCC2)n1.Cl [SB-217146]	0%	28%	0%	0%	0%	0%	0%	0%	6%	0%
Cc1nnc(-c2ccc3occ(-c4ccc(S(C)=O)cc4)c3n2)o1 (centres unmarked)	0%	0%	0%	0%	43%	2%	0%	0%	0%	0%
COC(=O)c1cccc(NC(=O)NC2CCN(c3ccnc(Nc4cc(OC)c(OC)c(OC)c4)n3)C2)c1 (centres unmarked) [GSK1379767]	33%	0%	34%	14%	0%	39%	6%	2%	0%	0%
CCCC(=O)Nc1n[nH]c2ncccc12 [SB-601436]	0%	0%	1%	0%	0%	12%	0%	0%	0%	0%
CC(=O)Nc1nc2cnc(Nc3cc(NC(=O)c4cccc(CC(C)(C)C#N)c4)ccc3C)nc2s1	0%	14%	5%	0%	0%	26%	5%	0%	0%	0%
COC(=O)c1cccc(NC(=O)NC2CCN(c3ccnc(NCc4ccc(F)cc4)n3)CC2)c1 [GSK1379860]	0%	0%	0%	12%	0%	31%	0%	0%	0%	0%
O=C(Nc1cccc(C(F)(F)F)c1)c1cccc(Oc2ccc3nccn3n2)c1	9%	7%	8%	23%	3%	3%	29%	0%	0%	28%
N#Cc1cccc(C(=O)NC2CCN(c3ccnc(Nc4ccc(F)cc4)n3)C2)c1 (centres unmarked) [GSK1379708]	1%	0%	9%	6%	0%	39%	2%	0%	0%	0%
Cc1cccc2c(-c3ccncc3)c(-c3ccc(F)cc3)nn12.Cl [GW461487]	0%	0%	0%	0%	4%	44%	90.4%	46%	16%	0%
CC(=O)Nc1ccc(-c2cc3ncnc(SCC(=O)O)c3s2)cc1	0%	18%	0%	0%	0%	25%	2%	16%	24%	2%
Cn1ccc2ncnc(Oc3ccc(NC(=O)Nc4cccc(C(F)(F)F)c4)c(F)c3)c21	21%	0%	32%	4%	0%	19%	0%	0%	0%	0%
Cn1ccc2ncnc(Oc3ccc(NC(=O)Nc4ccnc(C(F)(F)F)c4)c(Cl)c3)c21	8%	0%	0%	0%	0%	32%	83%	0%	9%	0%
O=C(NCC1CC1)c1ccc(-c2cc(C(=O)NC3CC3)ccc2F)cc1 [GW810445]	7%	0%	0%	0%	0%	0%	55%	0%	0%	0%
C[C@@H]1CNc2c(sc3ccc4nc(-c5ccncc5)ccc4c23)C(=O)N1	2%	0%	4%	0%	9%	18%	2%	6%	10%	0%
NC(=O)Nc1sc(-c2ccc(F)cc2)cc1C(N)=O [GW789449]	39%	25%	35%	0%	0%	0%	37%	49%	21%	25%
CCN1CCN(CCCC(=O)Nc2n[nH]c3nc(-c4ccc(O)cc4)c(Br)cc23)CC1 [SB-731579]	0%	0%	0%	0%	0%	17%	2%	57%	0%	60%
Cc1ccc(Nc2ccnc(Nc3ccc4c(c3)CS(=O)(=O)C4)n2)cc1O.Cl [GW579362]	94.2%	100%	89%	9%	0%	81%	19%	60%	29%	25%
Cn1ccc2ncnc(Oc3ccc(NC(=O)Nc4cncc(C(F)(F)F)c4)c(Cl)c3)c21	0%	0%	0%	0%	0%	0%	0%	0%	0%	0%
OCCn1cc(-c2cnc3nnn(Cc4ccc5ncccc5c4)c3n2)cn1	0%	0%	0%	0%	0%	0%	0%	0%	0%	0%
CC(C)c1nc(-c2cccc(NS(=O)(=O)c3ccccc3)c2)c(-c2ccnc(Nc3ccc4c(c3)CN(C)CC4)n2)s1 [GSK1649598]	18%	0%	22%	7%	0%	41%	67%	26%	82%	82%

SMILES	%Inh (MLK1)	%Inh (MLK2)	%Inh (MLK3)	%Inh (MRCKA)	%Inh (MRCKB)	%Inh (MST1R)	%Inh (MST1)	%Inh (MST2)	%Inh (MST3)	%Inh (MST4)
O=C(Nc1cccc(Oc2ccc3nccn3n2)c1)Nc1cccc(C(F)(F)F)c1	0%	39%	0%	0%	0%	10%	6%	0%	0%	0%
CN1CCN(CCCNc2nccc(-c3c(-c4ccc(F)cc4)nn4cc(C(N)=O)ccc34)n2)CC1 [GW622475]	0%	16%	12%	11%	0%	36%	28%	15%	33%	0%
COc1cc(Nc2nccc(N3CCC(NC(=O)c4cccc(C#N)c4)C3)n2)cc(OC)c1OC (centres unmarked) [GSK1379751]	52%	34%	25%	18%	0%	21%	0%	0%	0%	0%
FC(F)(F)c1cc(Br)cc(Nc2nccc(-c3cnn4ncccc34)n2)c1 [GW810578]	0%	17%	11%	0%	0%	0%	5%	0%	0%	17%
Cc1ccc(C(=O)Nc2ccc(Oc3ccc4nc(NC(=O)C5CC5)cn4c3)c(F)c2)c(=O)n1-c1ccccc1	80%	92.4%	13%	0%	0%	100%	47%	100%	5%	0%
Cc1ccc2c(-c3ccnc(Nc4ccc(C(F)(F)F)cc4)n3)cnn2n1 [GW819776]	7%	35%	3%	0%	16%	0%	13%	39%	0%	0%
Cl.Nc1n[nH]c2cc(-c3ccccn3)ccc12 [GSK2189892]	0%	0%	15%	0%	0%	27%	0%	0%	0%	0%
c1ccc(Oc2ccc(Nc3ccnc4ccc(-c5ccccn5)cc34)cc2)cc1 [GW407034]	1%	3%	5%	2%	9%	0%	0%	0%	4%	0%
Cl.c1ccc(Oc2ccc(Nc3ccnc4cc(-c5ccc(CN6CCNCC6)o5)ccc34)cc2)nc1 [GW567142]	0%	0%	0%	0%	0%	39%	0%	31%	8%	0%
O=C(Nc1n[nH]c2cc(-c3ccco3)ccc12)C1CC1 [SB-737447]	0%	34%	0%	25%	1%	0%	0%	15%	17%	3%
CN(c1cccc(CNc2nc(Nc3ccc4c(c3)CC(=O)N4)ncc2C(F)(F)F)c1)S(C)(=O)=O	93.3%	82%	87%	0%	0%	15%	0%	10%	16%	2%
CN(c1ccc2c(c1)nc(NCc1ccc(F)cc1)n2C)c1ccnc(Nc2ccc(CS(C)(=O)=O)cc2)n1.Cl [GW813244]	24%	44%	0%	6%	0%	0%	16%	0%	1%	3%
CN1CCN(CCNc2nc3cc(Oc4ccc(NC(=O)Nc5cc(C(F)(F)F)ccc5F)cc4)ccc3[nH]2)CC1.Cl.Cl [GW768504]	0%	40%	0%	0%	4%	0%	16%	0%	0%	0%
Cc1cccc(-c2nc(Nc3ccncc3)c3sccc3n2)n1 [GW869641]	3%	34%	19%	67%	98.5%	0%	37%	17%	5%	40%
O=C(Nc1ccc(Oc2ccc3nc(NC(=O)C4CC4)cn3n2)c(F)c1)c1cccn(-c2ccccc2)c1=O	19%	32%	10%	0%	0%	39%	0%	0%	0%	0%
O=c1[nH]cc(-c2ccc(O)cc2)c2sc(-c3ccncc3)cc12 [GSK1033723]	0%	0%	3%	22%	14%	44%	1%	7%	6%	0%
O=C1NCCc2[nH]c(-c3ccncc3)cc21	0%	0%	13%	0%	0%	51%	3%	20%	23%	0%
NC(=O)c1ccc(-c2cc3ncnc(SCC(=O)O)c3s2)cc1	0%	0%	0%	0%	0%	21%	0%	0%	0%	0%
COc1ccc(Nc2nccc(N3CCC(NC(=O)c4cccc(C#N)c4)C3)n2)cc1 (centres unmarked) [GSK1379730]	1%	0%	22%	0%	0%	29%	19%	0%	0%	0%
CCNCC(Cc1ccccc1)NC(=O)c1cc(Br)c(-c2ccnc3[nH]ccc23)s1.Cl.Cl (centres unmarked) [GSK1383280]	0%	6%	0%	64%	98.2%	30%	0%	0%	1%	26%
CC(C(=O)NC1CCN(c2ccnc(Nc3ccc(F)cc3)n2)C1)c1ccc(Cl)cc1 (centres unmarked) [GSK1379713]	0%	12%	0%	0%	0%	0%	5%	0%	0%	0%
Nc1nccc(-c2ccc3c(N)n[nH]c3c2)n1 [GSK1034945]	0%	0%	0%	11%	5%	27%	3%	0%	0%	0%
